Results from the supplement of paper PMC6555819.

Assays:
Assay in all cases: PBM binding z-score (relative to random genomic background probes); higher = stronger binding; sequences stand for … in GC…GCGATTGACAGCGTAGAATGAAGG
[1] = system: RARb homodimer (NR concentration 270 nM)
Method in brief: (§1)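 Custom Agilent 4×180K protein-binding microarrays carried double-stranded probes, each with a 34-nt variable region. These regions held direct-repeat seeds, single-nucleotide variants, half-site ablations and random human genomic background sequences. Ligand-free nuclear receptor dimers were incubated on the arrays for 1 h, antibodies against each partner (one per run) detected binding, and scanned fluorescence was regression-normalized. Binding z-scores take the random background probes as reference.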

[2] = system: RARg:RXRa (NR concentration 270 nM, RXRa partner concentration 90 nM)
Method in brief: as §1

[3] = system: RARg homodimer (NR concentration 270 nM)
Method in brief: as §1

[4] = system: RXRa DBDmut IVT, anti-RXR (DBD mutation: RXRa K156A/R161A, NR concentration 90 nM)
Method in brief: as §1

[5] = system: RXRa homodimer (NR concentration 180 nM)
Method in brief: as §1

[6] = system: THRa:RXRa (NR concentration 90 nM, RXRa partner concentration 90 nM)
Method in brief: as §1

[7] = system: THRa homodimer (NR concentration 90 nM)
Method in brief: as §1

[8] = system: VDR homodimer (NR concentration 270 nM)
Method in brief: as §1

Row | Sequence | PBM binding z-score [1] | PBM binding z-score [2] | PBM binding z-score [3] | PBM binding z-score [4] | PBM binding z-score [5] | PBM binding z-score [6] | PBM binding z-score [7] | PBM binding z-score [8]
1 | TCTCGGAGTACACGAAAGGTCAGAGCTCGACATC | 4.24 | 3.91 | 3.72 | 1.14 | 3.87 | 3.02 | 0.15 | 0.908
2 | ACTAGCAGGCCAAGTTTGGGTCACTCAGACAAAG | 2.13 | 2.11 | 1.41 | 0.0571 | 0.7 | 2.33 | 0.94 | 0.117
3 | ATATCTAGGTAAGACTCAGTTCAGTGAAGAACGC | 0.918 | 0.275 | 0.108 | 0.525 | 0.354 | 0.631 | 0.604 | 1.41
4 | GCTGTTAGTTGAAAGGGCAACCGAATGATTCTCG | 2.03 | 1.49 | 1.43 | 0.773 | 1.23 | 0.729 | -0.379 | -0.0381
5 | ATCGAAAGGACGAAGGTGAGTATACCCACCCGAA | 0.646 | 1.11 | 1.26 | -0.397 | 0.555 | 0.23 | -0.316 | -0.271
6 | TCGAGTAGGTTAGACGGGGCATTCAGCCAACATA | 0.538 | 0.307 | 0.0787 | 0.0493 | 0.305 | 0.812 | -0.51 | -0.0872
7 | TCGAGTAGATTAGTCGGGGCATTCAGCCAACATA | -0.464 | -0.658 | -0.665 | 0.38 | -0.393 | -0.269 | -0.485 | -0.548
8 | GGAGACAGGTGAAACGCAGGTAACTCAGGGTGGC | 0.55 | 1.11 | 0.252 | -0.648 | 0.638 | 1.48 | 0.0199 | -0.609
9 | ACAGAGAGGTGATGAAGGTAACTCAGGCTATCAT | 0.584 | 0.531 | 0.832 | -0.266 | 0.587 | 1.33 | 0.312 | -0.222
10 | CAAACTAGGTCAAAGGACAAAGTCGAGCCAACCA | 3.11 | 4.32 | 4.77 | 1.7 | 3.31 | 2.92 | 0.809 | 0.753
11 | CCGACTGGGGCAGTAAGGTTACCATACCATCCGG | 1.56 | 0.667 | 0.917 | -1.01 | 0.78 | 1.87 | 1.08 | 0.0425
12 | AGTCAAAGCTCAGGACGAGGTAACGTAAAGCACG | -0.228 | 0.0301 | 0.2 | -0.664 | -0.013 | 1.86 | 1.21 | -0.138
13 | CCTGCTAGGTCATGGTCAGCTACTCTACAGTATG | 3.28 | 3.94 | 4.84 | 1.7 | 2.51 | 2.76 | 1.42 | 0.186
14 | CCTAGCACGCCAGGGTCACTCAAGCATTTCGCTT | 2.65 | 2.94 | 2.18 | 0.65 | 3.14 | 2.76 | 1.12 | 0.973
15 | GCAGACAGGTGAAACGTAGGTAACTCAGGGTGGC | 0.622 | 0.956 | 0.393 | -0.48 | 0.858 | 1.2 | -0.606 | -0.684
16 | ACTATTAGTTGACTTAGGGCAACGGATACGACGC | 0.939 | 0.643 | 1.01 | 0.466 | 0.497 | 1.47 | 0.279 | -0.0346
17 | TCATATATGTAAATGCTAGGTGAAAGTCCGATCT | 0.368 | 0.1 | 0.244 | 1.18 | 0.654 | 1.01 | 0.597 | -0.0734
18 | ATCTCTAGGTAAGGATAGTTCAGTGAATGCAAAT | 1.05 | 0.45 | 0.907 | 0.233 | -0.127 | 1.21 | 0.86 | 0.73
19 | GCTTGTAGATCAAGGTTAAGAGAGACTAAGCTAA | 0.148 | 0.263 | 0.22 | -0.00641 | 0.438 | 1.2 | -0.0888 | -0.335
20 | ACTATAAGTTGAGACGAGGGCAACCGATAGGTTG | 1.57 | 1.19 | 1.21 | 0.723 | 0.925 | 3.73 | 0.194 | 1.39
21 | TCTTGCAGGCCAGAGGGTCACTCAAGAGGTACGG | 2.73 | 2.73 | 2.38 | 0.074 | 2.37 | 1.79 | -0.22 | 0.546
22 | CGTCAAAGTTCAAGATAACGTAACAGAAAGCAGC | 3.44 | 5.28 | 6.09 | 4.52 | 4.34 | 1.72 | -0.18 | 3.57
23 | GTACCAAGCTGAATAGGTCGTTGATGAGTAGGCG | 0.0267 | -0.0216 | 0.164 | -0.0938 | 0.371 | -0.0665 | -0.873 | -0.43
24 | ACTAACGGGTCAACGAGGTTATAGCACGCGTATA | 3.41 | 5.03 | 4.5 | 1.94 | 5.17 | 3.81 | 1.03 | 3.56
25 | GCTTACGGGTCAAAGCTTATAGCATGAATAGAAT | 2.29 | 4.92 | 4.8 | 2.48 | 5.91 | 2.12 | -0.718 | 0.809
26 | TCTATTAGTTGAAGGGCAACCGACGAGTCCGTTT | 1.41 | 0.635 | 0.786 | 1.57 | 0.701 | 0.419 | 0.09 | 1.87
27 | AGAATGAGGTTATGCGTAGATCAGGGAAGAAAGT | 0.687 | 1.51 | 1.09 | 1.23 | 1.99 | 2.24 | 0.599 | 0.644
28 | TAGCCTAGGTCTTTCAGGGGCCAGTATAGAAAGC | 0.423 | 0.873 | 0.295 | -0.58 | -0.286 | 0.663 | -0.603 | -0.407
